Screen size: about 52,000 compounds; fewer than 10 were called active.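 The calls were made as follows: active = IC50 under 40 µM in the dose-response test; inactive = IC50 of 40 µM or more, or never dose-tested.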 Not all results are given here.
target: Tyrosine-protein phosphatase non-receptor type 22 (Homo sapiens) (UniProt Q9Y2R2); experiment: LYP phosphatase inhibitors, primary screen, biochemical, DiFMUP fluorescence, recombinant catalytic domain, 10 µM (AID 606); conditions: at 10 µM, hits give high values
Sequence (Q9Y2R2 whole entry, looked up, the tested form may be a part): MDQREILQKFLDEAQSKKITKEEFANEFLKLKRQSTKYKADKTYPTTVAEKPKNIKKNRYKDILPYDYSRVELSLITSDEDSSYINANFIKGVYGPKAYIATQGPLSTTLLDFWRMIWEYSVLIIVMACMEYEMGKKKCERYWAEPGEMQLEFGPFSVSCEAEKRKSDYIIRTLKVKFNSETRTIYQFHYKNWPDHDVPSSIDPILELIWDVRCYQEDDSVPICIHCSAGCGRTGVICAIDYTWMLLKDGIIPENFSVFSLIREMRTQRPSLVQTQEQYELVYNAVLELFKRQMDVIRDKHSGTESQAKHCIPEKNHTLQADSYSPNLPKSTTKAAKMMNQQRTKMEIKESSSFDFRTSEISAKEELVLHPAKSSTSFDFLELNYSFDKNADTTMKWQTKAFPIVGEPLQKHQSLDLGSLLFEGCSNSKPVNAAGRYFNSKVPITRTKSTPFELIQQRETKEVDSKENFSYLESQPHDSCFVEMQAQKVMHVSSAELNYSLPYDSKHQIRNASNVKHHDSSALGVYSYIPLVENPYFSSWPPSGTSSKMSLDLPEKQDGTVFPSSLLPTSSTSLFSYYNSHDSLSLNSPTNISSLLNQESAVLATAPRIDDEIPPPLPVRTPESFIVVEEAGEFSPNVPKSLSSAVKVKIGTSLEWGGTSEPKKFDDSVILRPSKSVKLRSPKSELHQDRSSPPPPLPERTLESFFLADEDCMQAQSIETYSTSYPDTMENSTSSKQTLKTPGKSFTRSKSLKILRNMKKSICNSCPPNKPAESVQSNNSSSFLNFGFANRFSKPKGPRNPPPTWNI

inhibition, inactive:
CC1CCCCN1CCNC(=O)Cn1nc(-c2ccccc2)ccc1=O (centres undefined) -5.86%
CCOC(=O)N1CCC(NC(=O)CCC(=O)N2CC(C)Oc3ccccc32)CC1 (centres undefined) 4.49%
COCCn1cc(C(=O)N2CCCC(C)C2)c2c3ccccc3n(C)c2c1=O (centres undefined) 8.11%
CCn1c(SCC(=O)Nc2ccc(C(C)=O)cc2)nc2ccccc21 9.9%
CC(C)C(NC(=O)C1CCCCC1)C(=O)Nc1ccc2c(c1)OCCO2 (centres undefined) 5.06%
Cc1cc(C)nc(N2CCN(c3ncnc4c3cnn4Cc3ccc(Cl)cc3Cl)CC2)n1 0.3%
Cc1c(C(=O)N2CCOCC2)oc2ccc(S(=O)(=O)N3CCCCCC3)cc12 1.73%
C=CCn1c(C)nc2c(c1=O)c1nc3ccccc3nc1n2-c1ccc(C)cc1 20.7%
Cc1ccc(C2CC(c3ccccc3C)n3nc(N)nc3N2)cc1 (centres undefined) 1.78%
O=C(c1ccccc1)c1coc2ccc(O)c(CN3CCOCC3)c12 4.43%
CCn1c(SCCC#N)nnc1-c1ccncc1 5.61%
COC(=O)C1C(=O)C2=C(CC1C)NC(C)=C(C(=O)OC(C)C)C2c1ccc(OC)c(O)c1 (centres undefined) 8.85%
CCOn1c(=O)c(-c2cc3ccccc3o2)[n+]([O-])c2ccccc21 7.2%
N#C/C(=C\c1ccc[nH]1)S(=O)(=O)c1ccccc1 1.07%
Cc1cccc(-c2noc(C3CCCCC3)n2)c1 15.8%
CCOc1ccc(C(=O)NCCCN(CC)CC)cc1 16.6%
CCC1CCCCN1C(=O)Cn1c(=O)oc2ccccc21 (centres undefined) -4.33%
Cc1ccc(NC(=O)N(Cc2cc3cc(C)cc(C)c3[nH]c2=O)CC2COCCO2)cc1 (centres undefined) 1.86%
CC(C)CN1C(=O)NC(NC(=O)c2cccs2)(C(F)(F)F)C1=O (centres undefined) -4.34%
CCOc1ccccc1N(C(=O)Cn1nnnc1-c1ccc(C)o1)C(CC)C(=O)NC(C)(C)C (centres undefined) 7.35%
O=C(NCc1ccccc1)N(Cc1nc2ccccc2c(=O)[nH]1)C1CCCC1 12.2%
Fc1ccccc1N1CCN(c2nc3ccccc3n3nnnc23)CC1 0.81%
CN(C(=O)COC(=O)c1nc(-c2ccccc2)n(-c2ccccc2)n1)C1CCS(=O)(=O)C1 (centres undefined) 23.8%
C=CCc1cccc(CNc2nc3ccccc3n2CC)c1O 8.31%
O=C(O)CCc1ccc(-c2ccccc2)n1NC(=O)c1ccco1 13.5%
CC1CN(C(=O)c2cc3c(=O)n4ccccc4nc3s2)CC(C)O1 (centres undefined) 14.8%
CC(C)CC(=O)NC1(C(F)(F)F)C(=O)Nc2c1c(=O)n(C)c(=O)n2C (centres undefined) 1.85%
COc1ccc(C)cc1NC(=O)CN1CCN(c2ccccc2F)CC1 9.06%
Cc1nn2c3c(cnc2c1-c1ccccc1)C(=O)CC(c1ccco1)C3 (centres undefined) 3.63%
COc1nc(C)nc2c1sc(=S)n2C -1.82%
Cn1c(=O)c2c(nc(N3CCOCC3)n2Cc2c(F)cccc2Cl)n(C)c1=O 4.34%
COC(=O)COC(=O)c1ccc(-n2nnnc2SC)cc1 10.7%
O=C(CCn1c(=O)oc2ccccc21)N1CCN(C(c2ccccc2)c2ccccc2)CC1 5.67%
O=C(Oc1ccc(OC(=O)c2ccncc2)cc1)c1ccncc1 8.57%
COCC(C)n1c(C)cc(C(=O)COC(=O)c2ccc3ncsc3c2)c1C (centres undefined) -12.6%
CCCn1cnc2cc(NCc3ccccn3)ccc21 6.61%
NC(=O)c1ccccc1NC(=O)CCCN1C(=O)CCC1=O 14.4%
CCN(CC)c1ccc(C(=O)OCC(=O)N2CCN(c3ccccc3)CC2)cc1 0.55%
COc1ccc(N(CC(=O)Nc2ccc(OC)c(Cl)c2)S(=O)(=O)c2c(C)noc2C)cc1 6.18%
CCOC(=O)C1CCN(C(=O)COc2ccc(N(C)S(=O)(=O)c3cccs3)cc2)CC1 4.68%
CC1(C)Cc2c(C#N)c(NCCCO)nc(-c3ccccc3)c2CO1 -2.42%
CSc1nc(-c2ccco2)nn1S(=O)(=O)c1ccccc1 -1.38%
CCN(CC)Cc1cc2ccccc2c2c1COC2 0.09%
c1ccc(CCNc2ncnc3c2nnn3Cc2ccccc2)cc1 -4.3%
COc1cccc(OC)c1OCC(O)CN1CCN(c2ccccc2)CC1 (centres undefined) 2.34%
CC#CCCCC(=O)Nc1cc(OC)nc(OC)n1 3%
CN1C(=O)C(C(=O)NC(C)(C)C)C2c3ccccc3OC13CCCCC23 (centres undefined) -15%
CC(C)N(Cc1nc(-c2ccccc2)no1)S(=O)(=O)c1ccccc1 1.55%
COc1cccc(NC(=O)c2ccc(CN3CCOCC3)cc2)c1 8.87%
Cc1nc2nc(-c3cccnc3)nn2c(C)c1Cl 14.4%
CCc1cc(C(=O)Nc2ccccc2)cs1 0.95%
CC(C)n1c(C(O)c2ccc3c(c2)OCO3)nc2ccccc21 (centres undefined) 5.85%
COc1cccc2cc(-c3cn4cccc(C)c4n3)c(=O)oc12 -3.29%
CCCn1c(CN2CCCCC2CC)nc2c1c(=O)n(C)c(=O)n2C (centres undefined) -4.26%
CC(=O)NC(CCS(C)(=O)=O)C(=O)Nc1ccccc1Cl (centres undefined) 1.63%
CS(=O)(=O)N(CC(=O)Nc1ccc2c(c1)OCCO2)c1ccc2c(c1)OCO2 23.4%
COc1ccc(N2CCN(C(=O)C(Cc3ccccc3)n3cccc3)CC2)cc1 (centres undefined) -12.6%
CCN(CC)C(c1ccc(F)cc1)c1nnnn1C1CCCCC1 (centres undefined) 3.34%
NC(=O)NC(=O)COC(=O)CCCc1c[nH]c2ccccc12 1.43%
Cc1noc(NS(=O)(=O)c2ccc(NC(=O)CSc3ncccn3)cc2)c1C 11.6%
COc1ccc(C(CNC(=O)c2cc(C)oc2C)N2CCOCC2)cc1 (centres undefined) 10.4%
CC(C)(C)NC(=O)CN(C(=O)c1ccc(CN2CCOCC2)o1)c1ccc2c(c1)OCCO2 -2.48%
N#CCCN(C(=O)c1ccco1)c1ccccc1 9.22%
Cc1ccc(NC(=O)c2ccc(S(=O)(=O)NCC3CCCO3)cc2)cc1 (centres undefined) 15.7%
O=C(CN1CCN(S(=O)(=O)c2ccc(Br)cc2)CC1)Nc1ccc2c(c1)OCO2 14.6%
O=C(NCC1CCCO1)[C@@H]1CSC2c3ccccc3C(=O)N21 (some centres undefined) -1.83%
O=C(CSc1nnc(-c2ccccn2)n1Cc1ccco1)c1ccc(-c2ccccc2)cc1 -10.3%
O=C(CCc1ccccc1)Nc1nnc(-c2cccs2)o1 -13%
COc1ccc(C(=O)N2CC(=O)N(CCc3ccccc3)C(=O)C2)cc1OC 9.04%
O=C(C1CCN(S(=O)(=O)N2CCOCC2)CC1)N1CCOCC1 2.43%
CC1CN(Cc2nc3c(c(=O)n(C)c(=O)n3C)n2CC(=O)c2ccccc2)CC(C)O1 (centres undefined) -0.17%
COc1ccc(-n2c(=O)[nH]cc(C(=O)N3CCCc4ccccc43)c2=O)cc1 2.14%
O=C(NCc1ccco1)C1CCN(S(=O)(=O)c2cccc3cccnc23)CC1 4.72%
CCCCn1c2c(c(=O)n(C)c1=O)C(c1ccc(OC)cc1)N1CCCCCC1=N2 (centres undefined) -3.4%
Cc1ccc(S(=O)(=O)NCCC(=O)NCc2ccccc2)cc1 7.96%
CC1CCc2sc3nc(NCc4ccco4)n4ncnc4c3c2C1 (centres undefined) 2.11%
C=CCn1c(NCCO)nc2sc3c(c2c1=O)CCC3 11.6%
OCCn1nc2c3ccccc3nc-2n(-c2ccccc2)c1=S 3.81%
O=C(Nc1c(C(=O)N2CCOCC2)cnn1-c1ccccc1)c1ccccc1 1.38%
COc1ccc2c(c1)C1(Nc3ccccc3-c3nc4ccccc4n31)C(=O)N2C (centres undefined) 7.56%
C1CCc2c(nnc3c2-c2nonc2CC3)C1 11.1%
CSc1nc2c(c(=O)n1Cc1ccccc1)SC(C)C2 (centres undefined) 0.73%
Cn1c(SCC(=O)N2CCCCC2)nnc1-c1ccc(S(=O)(=O)N2CCOCC2)cc1 13.4%
CC(C)(C)NC(=O)C(OC(=O)Cn1nnc(-c2ccc(F)cc2)n1)c1ccncc1 (centres undefined) 1.61%
O=C(c1cc2ccccn2n1)N1CCN(c2ccccn2)CC1 7.66%
CN1C(=O)C(O)(CC(=O)c2ccccn2)c2cc(Br)ccc21 (centres undefined) 4.59%
COc1cc2ccccc2cc1C(=O)Nc1ccccc1N1CCN(S(C)(=O)=O)CC1 6.41%
CC(=O)c1c(N2CCN(c3ccccc3)CC2)nc(=S)n(-c2ccccc2)c1C 3.4%
Cn1c(CCNC(=O)c2cccs2)nnc1SCC(=O)N1CCN(c2ccccc2)CC1 6.14%
CCN1C(=O)C(O)(CC(=O)c2cc(C)ccc2C)c2ccccc21 (centres undefined) 11.7%
CCOC(=O)c1cc2n(n1)C(C(F)(F)C(F)(F)F)CC(C)N2 (centres undefined) 15.7%
O=C(C1CCN(c2nnc(-n3cccc3)s2)CC1)N1CCN(c2cccc(C(F)(F)F)c2)CC1 -2.18%
NC(=O)CN(c1ccc(Cl)cc1)S(=O)(=O)c1ccccc1 -12.5%
COc1ccc(N(CC(=O)N2CCc3ccccc3C2)S(=O)(=O)c2c(C)nn(C)c2C)cc1 -0.55%

— PubChem BioAssay AID606 (Columbia University Molecular Screening Center, 2007)
